Experiment [1] concerns the target Death-associated protein kinase 1 (Homo sapiens) (UniProt P53355). The conditions noted are these: at 1 µM.
Experiment [2] shares this target. The conditions noted are these: at 10 µM.
The target in experiment [3] is Death-associated protein kinase 2 (Homo sapiens) (UniProt Q9UIK4). The conditions noted are these: at 1 µM.
For experiment [4] the target is unchanged. The following applies: at 10 µM.
Experiment [5] concerns the target T1, Serine/threonine-protein kinase DCLK2 (Homo sapiens) (UniProt Q8N568).
T1 sequence (whole entry): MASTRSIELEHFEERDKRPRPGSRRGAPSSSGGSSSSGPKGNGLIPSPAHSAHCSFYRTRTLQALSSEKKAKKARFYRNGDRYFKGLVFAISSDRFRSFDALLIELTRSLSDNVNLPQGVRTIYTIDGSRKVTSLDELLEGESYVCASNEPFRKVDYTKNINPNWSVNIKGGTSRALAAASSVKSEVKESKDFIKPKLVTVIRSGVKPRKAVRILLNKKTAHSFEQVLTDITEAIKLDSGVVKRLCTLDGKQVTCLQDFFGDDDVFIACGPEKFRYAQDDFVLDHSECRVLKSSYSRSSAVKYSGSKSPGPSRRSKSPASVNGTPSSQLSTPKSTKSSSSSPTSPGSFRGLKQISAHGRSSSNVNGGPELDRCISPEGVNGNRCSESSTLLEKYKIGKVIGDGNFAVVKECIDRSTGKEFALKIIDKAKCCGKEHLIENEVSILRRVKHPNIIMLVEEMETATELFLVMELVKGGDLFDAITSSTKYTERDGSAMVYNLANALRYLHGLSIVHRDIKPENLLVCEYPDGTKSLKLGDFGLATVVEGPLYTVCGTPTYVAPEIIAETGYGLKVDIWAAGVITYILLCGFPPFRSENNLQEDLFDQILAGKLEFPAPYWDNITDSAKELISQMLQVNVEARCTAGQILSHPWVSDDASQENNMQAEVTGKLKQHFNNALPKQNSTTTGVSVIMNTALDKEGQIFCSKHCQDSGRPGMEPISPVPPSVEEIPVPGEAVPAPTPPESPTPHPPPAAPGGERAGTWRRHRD
The conditions noted are these: at 1 µM.

In experiment [6] the target is T1, Serine/threonine-protein kinase DCLK2 (Homo sapiens). The following applies: at 10 µM.
Experiment [7] concerns the target T2, Discoidin domain-containing receptor 2 (Homo sapiens) (UniProt Q16832).
T2 sequence (whole entry): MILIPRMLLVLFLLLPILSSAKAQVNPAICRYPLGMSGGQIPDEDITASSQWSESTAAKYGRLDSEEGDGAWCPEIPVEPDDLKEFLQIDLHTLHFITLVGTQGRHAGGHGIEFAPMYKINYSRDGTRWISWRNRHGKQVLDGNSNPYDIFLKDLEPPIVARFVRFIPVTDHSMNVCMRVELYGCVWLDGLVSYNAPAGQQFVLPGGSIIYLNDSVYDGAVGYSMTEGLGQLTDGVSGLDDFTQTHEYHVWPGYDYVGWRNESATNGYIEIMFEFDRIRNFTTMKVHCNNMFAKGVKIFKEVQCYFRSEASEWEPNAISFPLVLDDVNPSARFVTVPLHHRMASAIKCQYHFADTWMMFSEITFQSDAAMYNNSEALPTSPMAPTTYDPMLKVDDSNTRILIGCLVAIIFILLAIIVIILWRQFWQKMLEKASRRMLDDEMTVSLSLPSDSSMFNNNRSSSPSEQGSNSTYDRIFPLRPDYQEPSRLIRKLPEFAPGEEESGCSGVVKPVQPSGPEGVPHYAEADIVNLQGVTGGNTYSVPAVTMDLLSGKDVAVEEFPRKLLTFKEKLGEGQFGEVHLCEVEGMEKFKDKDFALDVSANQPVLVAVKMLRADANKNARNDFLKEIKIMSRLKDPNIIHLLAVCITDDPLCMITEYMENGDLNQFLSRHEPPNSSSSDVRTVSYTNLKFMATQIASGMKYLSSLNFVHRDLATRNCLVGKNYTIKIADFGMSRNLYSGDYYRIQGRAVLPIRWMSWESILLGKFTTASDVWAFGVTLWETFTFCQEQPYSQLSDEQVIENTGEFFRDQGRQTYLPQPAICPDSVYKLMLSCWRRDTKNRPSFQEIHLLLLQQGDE
The following applies: at 1 µM.

The target in experiment [8] is T2, Discoidin domain-containing receptor 2 (Homo sapiens). The conditions noted are these: at 10 µM.
In experiment [9] the target is T3, Myotonin-protein kinase (Homo sapiens) (UniProt Q09013).
T3 sequence (whole entry): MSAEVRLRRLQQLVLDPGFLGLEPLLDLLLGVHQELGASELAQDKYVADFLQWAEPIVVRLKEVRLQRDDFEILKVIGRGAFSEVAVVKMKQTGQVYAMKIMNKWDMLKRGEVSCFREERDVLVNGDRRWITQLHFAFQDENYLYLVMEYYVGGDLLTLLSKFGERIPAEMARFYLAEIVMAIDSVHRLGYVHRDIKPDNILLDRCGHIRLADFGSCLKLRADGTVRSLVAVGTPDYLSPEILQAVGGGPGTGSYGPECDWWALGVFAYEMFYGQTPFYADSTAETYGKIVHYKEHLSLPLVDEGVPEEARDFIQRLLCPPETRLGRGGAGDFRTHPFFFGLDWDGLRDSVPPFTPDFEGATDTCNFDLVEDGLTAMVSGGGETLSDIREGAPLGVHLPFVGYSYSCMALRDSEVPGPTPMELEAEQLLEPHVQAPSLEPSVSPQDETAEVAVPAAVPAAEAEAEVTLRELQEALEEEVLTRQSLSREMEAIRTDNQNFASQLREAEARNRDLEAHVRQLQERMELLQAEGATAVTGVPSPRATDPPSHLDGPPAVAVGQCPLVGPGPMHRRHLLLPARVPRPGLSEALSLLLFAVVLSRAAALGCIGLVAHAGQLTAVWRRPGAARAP
The conditions noted are these: at 1 µM.

Experiment [10] concerns the target T3, Myotonin-protein kinase (Homo sapiens). The following applies: at 10 µM.
In experiment [11] the target is T4, Serine/threonine-protein kinase 17A (Homo sapiens) (UniProt Q9UEE5).
T4 sequence (whole entry): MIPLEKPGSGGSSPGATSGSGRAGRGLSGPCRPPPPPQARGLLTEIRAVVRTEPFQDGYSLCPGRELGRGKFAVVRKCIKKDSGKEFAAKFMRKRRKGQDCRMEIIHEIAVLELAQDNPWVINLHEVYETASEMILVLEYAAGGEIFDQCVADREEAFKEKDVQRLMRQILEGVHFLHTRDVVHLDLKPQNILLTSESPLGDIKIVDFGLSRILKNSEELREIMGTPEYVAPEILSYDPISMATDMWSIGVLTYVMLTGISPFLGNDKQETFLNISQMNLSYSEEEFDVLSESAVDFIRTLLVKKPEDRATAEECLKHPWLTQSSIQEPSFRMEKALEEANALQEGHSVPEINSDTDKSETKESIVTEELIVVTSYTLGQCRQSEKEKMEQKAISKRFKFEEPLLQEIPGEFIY
The conditions noted are these: at 1 µM.

For experiment [12], the target named is T4, Serine/threonine-protein kinase 17A (Homo sapiens). The following applies: at 10 µM.
Experiment [13] has as its target T5, Dual specificity tyrosine-phosphorylation-regulated kinase 2 (Homo sapiens) (UniProt Q92630).
T5 sequence (whole entry): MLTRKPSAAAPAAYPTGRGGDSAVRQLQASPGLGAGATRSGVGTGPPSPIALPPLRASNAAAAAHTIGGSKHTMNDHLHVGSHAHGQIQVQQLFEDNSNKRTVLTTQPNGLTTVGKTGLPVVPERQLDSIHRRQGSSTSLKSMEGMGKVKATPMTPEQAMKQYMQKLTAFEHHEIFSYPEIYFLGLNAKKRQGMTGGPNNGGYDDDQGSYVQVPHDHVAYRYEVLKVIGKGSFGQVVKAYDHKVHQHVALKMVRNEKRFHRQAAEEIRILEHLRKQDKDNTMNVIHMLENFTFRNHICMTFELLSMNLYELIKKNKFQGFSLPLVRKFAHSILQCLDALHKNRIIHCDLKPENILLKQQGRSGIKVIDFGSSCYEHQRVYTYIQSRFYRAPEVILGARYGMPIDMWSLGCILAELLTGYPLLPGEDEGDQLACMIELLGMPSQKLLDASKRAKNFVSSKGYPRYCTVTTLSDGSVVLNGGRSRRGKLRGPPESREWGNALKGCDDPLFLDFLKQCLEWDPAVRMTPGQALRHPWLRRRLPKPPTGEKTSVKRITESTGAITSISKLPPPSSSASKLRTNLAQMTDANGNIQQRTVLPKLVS
The following applies: at 1 µM.

In experiment [14] the target is T5, Dual specificity tyrosine-phosphorylation-regulated kinase 2 (Homo sapiens). The following applies: at 10 µM.
Experiment [15] has as its target T6, Ephrin type-A receptor 1 (Homo sapiens) (UniProt P21709).
T6 sequence (whole entry): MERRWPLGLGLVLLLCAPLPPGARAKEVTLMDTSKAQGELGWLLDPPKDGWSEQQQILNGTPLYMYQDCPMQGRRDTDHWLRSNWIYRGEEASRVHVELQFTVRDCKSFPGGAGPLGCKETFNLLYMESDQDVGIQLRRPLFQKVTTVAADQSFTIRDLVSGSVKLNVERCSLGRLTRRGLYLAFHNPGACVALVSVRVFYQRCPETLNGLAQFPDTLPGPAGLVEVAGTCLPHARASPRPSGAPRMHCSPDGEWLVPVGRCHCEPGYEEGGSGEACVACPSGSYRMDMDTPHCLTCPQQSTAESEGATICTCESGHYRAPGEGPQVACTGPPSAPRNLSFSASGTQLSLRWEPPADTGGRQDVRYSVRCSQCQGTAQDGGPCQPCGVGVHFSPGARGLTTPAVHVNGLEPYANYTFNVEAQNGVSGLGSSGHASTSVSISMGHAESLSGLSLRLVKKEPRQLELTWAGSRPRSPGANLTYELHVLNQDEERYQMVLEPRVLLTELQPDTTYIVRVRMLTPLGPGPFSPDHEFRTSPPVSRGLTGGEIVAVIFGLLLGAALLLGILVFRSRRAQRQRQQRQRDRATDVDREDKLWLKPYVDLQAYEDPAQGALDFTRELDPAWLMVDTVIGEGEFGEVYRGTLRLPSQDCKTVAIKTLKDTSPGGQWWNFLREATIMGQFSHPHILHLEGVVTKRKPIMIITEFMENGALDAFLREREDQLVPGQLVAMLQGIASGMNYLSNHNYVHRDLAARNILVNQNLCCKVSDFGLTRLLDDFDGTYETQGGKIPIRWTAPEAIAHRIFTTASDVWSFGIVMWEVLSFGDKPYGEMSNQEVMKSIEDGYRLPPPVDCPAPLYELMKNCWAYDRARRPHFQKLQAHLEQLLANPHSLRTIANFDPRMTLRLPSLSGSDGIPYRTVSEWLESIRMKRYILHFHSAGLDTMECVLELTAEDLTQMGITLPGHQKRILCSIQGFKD
The following applies: at 1 µM.

The target of experiment [16] is T6, Ephrin type-A receptor 1 (Homo sapiens). The conditions noted are these: at 10 µM.
Experiment [17] addresses Ephrin type-A receptor 2 (Homo sapiens) (UniProt P29317). The conditions noted are these: at 1 µM.
Experiment [18] shares this target. The conditions noted are these: at 10 µM.
In experiment [19] the target is T7, Ephrin type-A receptor 3 (Homo sapiens) (UniProt P29320).
T7 sequence (whole entry): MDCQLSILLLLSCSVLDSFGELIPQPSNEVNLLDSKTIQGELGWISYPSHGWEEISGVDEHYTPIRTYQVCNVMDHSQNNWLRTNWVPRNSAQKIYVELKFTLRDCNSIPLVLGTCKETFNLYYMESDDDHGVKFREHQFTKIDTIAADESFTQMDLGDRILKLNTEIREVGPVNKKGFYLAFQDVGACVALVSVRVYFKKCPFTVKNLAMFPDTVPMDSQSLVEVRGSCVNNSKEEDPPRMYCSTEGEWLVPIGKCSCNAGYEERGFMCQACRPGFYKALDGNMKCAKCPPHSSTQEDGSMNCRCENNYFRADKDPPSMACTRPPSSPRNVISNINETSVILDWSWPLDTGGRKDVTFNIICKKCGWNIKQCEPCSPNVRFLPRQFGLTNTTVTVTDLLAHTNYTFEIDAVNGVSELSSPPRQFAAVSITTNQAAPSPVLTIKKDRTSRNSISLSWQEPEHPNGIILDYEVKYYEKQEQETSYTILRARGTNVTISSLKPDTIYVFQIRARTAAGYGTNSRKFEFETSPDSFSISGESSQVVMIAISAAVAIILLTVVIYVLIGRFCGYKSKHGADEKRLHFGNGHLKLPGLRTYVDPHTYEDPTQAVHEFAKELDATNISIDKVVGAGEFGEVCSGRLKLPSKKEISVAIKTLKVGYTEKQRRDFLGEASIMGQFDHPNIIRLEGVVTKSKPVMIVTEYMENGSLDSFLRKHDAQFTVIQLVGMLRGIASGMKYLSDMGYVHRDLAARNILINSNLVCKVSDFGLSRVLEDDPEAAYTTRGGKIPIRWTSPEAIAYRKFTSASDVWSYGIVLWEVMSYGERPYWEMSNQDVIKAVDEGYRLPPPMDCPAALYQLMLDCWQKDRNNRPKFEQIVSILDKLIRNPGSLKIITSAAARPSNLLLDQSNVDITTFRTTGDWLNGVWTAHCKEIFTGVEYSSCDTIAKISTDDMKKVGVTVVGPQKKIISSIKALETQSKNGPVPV
The following applies: at 1 µM.

Each structure is given as a SMILES string.

Sequence of Death-associated protein kinase 1 (Homo sapiens) (P53355 whole entry, looked up): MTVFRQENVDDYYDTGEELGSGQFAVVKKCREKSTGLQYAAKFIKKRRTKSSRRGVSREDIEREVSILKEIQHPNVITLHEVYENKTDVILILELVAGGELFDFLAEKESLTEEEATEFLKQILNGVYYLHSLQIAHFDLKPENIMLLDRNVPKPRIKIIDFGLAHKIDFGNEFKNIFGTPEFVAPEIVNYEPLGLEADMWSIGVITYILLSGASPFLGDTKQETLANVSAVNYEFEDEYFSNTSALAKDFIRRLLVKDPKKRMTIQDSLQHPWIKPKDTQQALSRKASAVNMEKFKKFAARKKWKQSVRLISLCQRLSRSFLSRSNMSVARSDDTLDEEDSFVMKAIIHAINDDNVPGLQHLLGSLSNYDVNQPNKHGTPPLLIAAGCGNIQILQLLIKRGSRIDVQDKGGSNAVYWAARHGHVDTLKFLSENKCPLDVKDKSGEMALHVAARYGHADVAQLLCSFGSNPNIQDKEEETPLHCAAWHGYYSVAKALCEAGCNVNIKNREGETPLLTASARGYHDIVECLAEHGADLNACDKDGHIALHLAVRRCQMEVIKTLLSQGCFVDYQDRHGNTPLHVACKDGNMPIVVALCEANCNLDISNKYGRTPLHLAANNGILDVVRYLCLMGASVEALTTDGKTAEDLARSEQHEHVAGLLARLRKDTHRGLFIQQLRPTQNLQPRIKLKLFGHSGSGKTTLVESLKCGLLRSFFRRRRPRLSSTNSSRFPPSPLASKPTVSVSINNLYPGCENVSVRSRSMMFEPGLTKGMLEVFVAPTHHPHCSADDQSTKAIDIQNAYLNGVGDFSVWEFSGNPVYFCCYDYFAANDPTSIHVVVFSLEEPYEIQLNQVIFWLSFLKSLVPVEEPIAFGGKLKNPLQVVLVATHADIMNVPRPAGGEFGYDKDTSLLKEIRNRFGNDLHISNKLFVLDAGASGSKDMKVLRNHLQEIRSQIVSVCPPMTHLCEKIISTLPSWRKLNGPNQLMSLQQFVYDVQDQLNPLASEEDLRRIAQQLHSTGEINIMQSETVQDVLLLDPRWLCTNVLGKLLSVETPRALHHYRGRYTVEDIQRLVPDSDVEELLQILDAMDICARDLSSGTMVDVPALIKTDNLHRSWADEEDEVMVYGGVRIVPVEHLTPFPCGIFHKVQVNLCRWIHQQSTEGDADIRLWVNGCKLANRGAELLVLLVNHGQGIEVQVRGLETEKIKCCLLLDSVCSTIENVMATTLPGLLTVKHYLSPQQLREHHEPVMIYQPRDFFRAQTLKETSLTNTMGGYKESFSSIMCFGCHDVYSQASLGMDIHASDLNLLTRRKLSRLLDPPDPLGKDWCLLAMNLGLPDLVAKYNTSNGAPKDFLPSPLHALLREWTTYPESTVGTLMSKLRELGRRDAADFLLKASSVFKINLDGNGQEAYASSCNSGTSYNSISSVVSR
Sequence of Ephrin type-A receptor 2 (Homo sapiens) (P29317 whole entry): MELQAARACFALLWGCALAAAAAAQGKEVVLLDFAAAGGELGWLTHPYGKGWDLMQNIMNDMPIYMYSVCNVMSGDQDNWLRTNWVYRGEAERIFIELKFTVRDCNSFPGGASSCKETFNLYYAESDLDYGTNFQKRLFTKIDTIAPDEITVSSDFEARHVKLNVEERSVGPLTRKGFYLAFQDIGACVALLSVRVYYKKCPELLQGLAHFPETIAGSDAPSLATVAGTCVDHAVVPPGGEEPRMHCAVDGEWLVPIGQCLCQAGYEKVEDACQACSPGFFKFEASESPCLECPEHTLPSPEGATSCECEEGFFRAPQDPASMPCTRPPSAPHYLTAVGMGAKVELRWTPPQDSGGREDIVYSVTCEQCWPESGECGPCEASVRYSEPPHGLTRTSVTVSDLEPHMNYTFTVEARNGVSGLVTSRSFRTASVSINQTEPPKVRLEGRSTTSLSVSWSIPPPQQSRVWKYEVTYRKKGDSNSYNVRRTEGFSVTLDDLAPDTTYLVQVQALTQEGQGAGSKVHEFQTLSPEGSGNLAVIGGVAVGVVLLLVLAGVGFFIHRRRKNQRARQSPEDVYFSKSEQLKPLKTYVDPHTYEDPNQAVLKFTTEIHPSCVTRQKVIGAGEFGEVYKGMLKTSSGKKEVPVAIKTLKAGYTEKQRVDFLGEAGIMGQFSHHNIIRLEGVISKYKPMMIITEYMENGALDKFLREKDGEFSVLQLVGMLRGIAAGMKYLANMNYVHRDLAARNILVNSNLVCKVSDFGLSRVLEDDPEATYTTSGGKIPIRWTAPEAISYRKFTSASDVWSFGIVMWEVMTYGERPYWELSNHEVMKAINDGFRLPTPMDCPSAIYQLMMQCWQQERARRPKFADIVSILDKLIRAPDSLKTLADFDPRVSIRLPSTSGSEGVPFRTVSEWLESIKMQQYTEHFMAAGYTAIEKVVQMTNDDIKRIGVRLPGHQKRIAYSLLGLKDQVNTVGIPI
Sequence of Death-associated protein kinase 2 (Homo sapiens) (Q9UIK4 whole entry, looked up): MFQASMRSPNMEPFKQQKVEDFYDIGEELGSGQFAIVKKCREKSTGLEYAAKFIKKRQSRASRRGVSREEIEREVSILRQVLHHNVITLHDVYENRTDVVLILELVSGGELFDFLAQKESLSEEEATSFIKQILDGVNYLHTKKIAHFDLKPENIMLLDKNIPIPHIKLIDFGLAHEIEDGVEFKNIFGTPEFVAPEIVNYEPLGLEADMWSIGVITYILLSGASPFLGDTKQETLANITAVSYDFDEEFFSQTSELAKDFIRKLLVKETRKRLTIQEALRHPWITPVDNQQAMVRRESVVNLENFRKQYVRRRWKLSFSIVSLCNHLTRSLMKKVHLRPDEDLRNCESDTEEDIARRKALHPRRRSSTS

As for `O=c1cc(-c2cccc3c2Sc2ccccc2S3)oc(N2CCOCC2)c1`, the residual activity (usually the signal under treatment as a percentage of the control signal) in experiment [1] was determined as 91%.

As to `O=c1[nH]c2ccccc2n1C1CCN(Cc2ccc(-c3nc4cc5[nH]cnc5cc4nc3-c3ccccc3)cc2)CC1`, the residual activity in experiment [1] was 93%; in experiment [2], 95%; in [3], 98%; in experiment [4], 78%; in experiment [5], 87%; in [6], 98%. In addition, the residual activity in [7] worked out at 109%; in [8], 85%; in [9], 133%; in [10] it was 143%; in experiment [11], 126%; in experiment [12] it was 112%. The residual activity in [13] was found to be 111%; in experiment [14], 98%; in experiment [15], 102%; in [16], 90%; in experiment [17] it was 103%; in experiment [18], 95%. Also, the residual activity in [19] stood at 112%.

With `Cn1cnc2cc3c(Nc4cccc(Br)c4)ncnc3cc21`, the residual activity in experiment [1] came to 94%.

The values are drawn from ChEMBL document CHEMBL2218924, “A broad activity screen in support of a chemogenomic map for kinase signalling research and drug discovery” (Biochem J, 2013).
